Bioassay records (PubChem BioAssay)
HPGD inh: HPGD (human) dehydrogenase inhibition. P15428. purified HPGD, NADH fluorescence kinetic, PGE2 substrate. Potency, µM, most hits filed as inhibitors. 150,000 compounds, 4.3% hits. AID 894; active = well fitted inhibition curve with a large enough effect, not every such curve was filed as active; inconclusive = small, poorly fitted or top-dose-only effect, or another doubt; inactive = no such curve, though single readings can be large or run the other way
Target sequence (P15428 whole entry, looked up): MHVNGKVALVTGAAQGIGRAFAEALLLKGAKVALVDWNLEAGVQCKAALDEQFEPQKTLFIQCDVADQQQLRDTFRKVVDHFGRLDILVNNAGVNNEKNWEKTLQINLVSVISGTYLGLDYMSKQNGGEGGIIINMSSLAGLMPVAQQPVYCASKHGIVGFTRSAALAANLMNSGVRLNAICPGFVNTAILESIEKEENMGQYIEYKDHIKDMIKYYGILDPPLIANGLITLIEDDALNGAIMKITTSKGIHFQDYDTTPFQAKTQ
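NADH formation kinetics: reaction with 30 uM PGE2 and 1 mM NAD+ (final), 20 nM enzyme, Tris-HCl pH 8 with Tween 20, after 15 min compound preincubation at room temperature. Fluorescence change, last versus first of five reads.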
ALDH1A1 inh: inhibitors of human aldehyde dehydrogenase 1A1; P00352; Potency, µM (titrated, usually from 75.3 µM), usual class: inhibitors; Purified ALDH1A1, NADH fluorescence, propionaldehyde substrate; 220,000 compounds, 7.3% hits; active = well fitted inhibition curve with a large enough effect, not every such curve was filed as active; inconclusive = small, poorly fitted or top-dose-only effect, or another doubt; inactive = no such curve, though single readings can be large or run the other way
ALOX12 inhib: blocks human 12-lipoxygenase activity. P18054. purified 12-hLO, xylenol orange hydroperoxide absorbance. Potency, µM (doses to about 57.1 µM), hits mostly inhibitors. 150,000 compounds, 0.12% hits. AID 1452; note: nearly all actives have a fitted effect of over 55% in size
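Hydroperoxide output read as Fe(III)-xylenol orange absorbance, 573-to-405 nm ratio, after 30 min reaction with 40 uM arachidonic acid. Enzyme: 150 nM purified human 12hLO, 15 min compound preincubation; 25 mM Hepes pH 7.0, room temperature.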
PNC assembly inh: perinucleolar compartment assembly inhibition; 140,000 compounds, 3.1% hits; PC3M PTB-GFP, PNC prevalence imaging, 16 h; stronger effect = lower value; AID 2417; activity change (PNC), negative = inhibition, % at 10 µM;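 active = readout at or below -70, meaning at least 70% loss of cells showing the perinucleolar compartment, a nuclear body marking cancer cells; inconclusive = readout between -30 and a set limit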
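PC3M cells stably expressing PTB-GFP, 750–1000 cells/well, treated 16 h at 37 °C with compound (23 nl of library stock), in duplicate. After paraformaldehyde fixation and Hoechst stain, imaged at 20x; PNC prevalence scored by image analysis.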
IMPase Li cell: cell-permeable IMPase inhibitors with lithium potentiation. CHO-M1 cells, IP1 TR-FRET (IP-One), carbachol + lithium. Potency, µM (highest dose often 59.4 µM), actives largely listed as inhibitors. 210,000 compounds, 0.35% hits. AID 1457;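 note: IP1 builds up when IMPase is blocked and the TR-FRET signal falls; nearly all actives have a fitted effect of over 50% in size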
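IP1 accumulation measured by competitive TR-FRET in lysed CHO-M1 cells after 30 min compound exposure at 37C, with a small lithium addition to potentiate weak responses. Hill-equation AC50 from ratio and donor-channel data.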
IMPase cell inh: membrane-permeable compound that blocks inositol monophosphatase. inhibition (IP1 accumulation), % at 46.1 µM. 120,000 tested, under 10 active. P97697. CHO-M1 cells, IP1 accumulation, HTRF TR-FRET ratio; active = well fitted curve in the direction sought with a large enough effect in the signal ratio, not every such curve was filed as active; inconclusive = small, poorly fitted or top-dose-only effect, or a change in a side signal; inactive = no such curve, though single readings can be large or run the other way; the % refers to the signal ratio;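 note: cells stimulated with carbachol in lithium chloride buffer; higher means more IMPase inhibition seen as more IP1 and lower FRET ratio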
Target sequence (P97697 whole entry, looked up): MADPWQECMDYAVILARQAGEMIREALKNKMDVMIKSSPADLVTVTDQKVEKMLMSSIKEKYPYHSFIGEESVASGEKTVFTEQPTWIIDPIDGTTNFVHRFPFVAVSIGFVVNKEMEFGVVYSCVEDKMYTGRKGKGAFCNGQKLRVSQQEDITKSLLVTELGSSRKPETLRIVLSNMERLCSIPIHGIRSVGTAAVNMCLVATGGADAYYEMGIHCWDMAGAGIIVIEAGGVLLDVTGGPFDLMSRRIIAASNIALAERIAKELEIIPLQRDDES
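The IP-One HTRF competitive assay in carbachol-stimulated CHO-M1 cells quantifies cellular IP1. Compounds spanned up to 46 uM final, and activity is expressed as AC50 from concentration-response fits of the ratio and donor data.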
Of the large screens only hits and unclear results are named; the others gave an inactive call; ! = not confirmed by another sample. Compounds with a hit are over-represented: about 11% of the library has one in this group of screens. Unless noted, calls come from the whole dose curve; as a rule, active = well fitted curve in the direction sought with a large enough effect; inconclusive = small, poorly fitted or top-dose-only effect, or another doubt; inactive = no such curve, though single readings can be large; an effect the other way counts as inactive or inconclusive.

O=C(CN1CCNCC1)Nc1ccc(Oc2ccccc2)cc1	none
O=C(C1CCCN(Cc2cccs2)C1)N1CCCCCC1 (centres undefined)	none (no result: HPGD inh, IMPase Li cell)
Cc1ccccc1-c1nc(NC(=O)CSc2ncnc3sc4c(c23)CCCC4)ns1	none (no result: HPGD inh, ALDH1A1 inh, ALOX12 inhib, PNC assembly inh, IMPase Li cell)
N#Cc1cccc(NC(=O)N2CC[C@@]3(CCCN(C(=O)c4ccncc4)C3)C2)c1	none (no result: PNC assembly inh, IMPase cell inh)
COc1cc(C)ccc1OCCOc1c(C)cc(Cl)cc1Cl	none (no result: IMPase cell inh)
O=c1[nH]c(C2CCCN(S(=O)(=O)c3ccccc3)C2)nc2c1nnn2Cc1ccccc1F (centres undefined)	HPGD inh 12.6µM, ALDH1A1 inh inconclusive
O=C(c1cccc(COc2cccc3ccccc23)c1)N1CCCC1	HPGD inh 20µM
CCOc1ccccc1OCCCOc1ccc(C)cc1Cl	IMPase cell inh inconclusive (no result: HPGD inh, IMPase Li cell)
COC(=O)C1NN=C(C(=O)c2ccccc2)C1c1ccccc1 (centres undefined)	ALDH1A1 inh inconclusive (no result: IMPase cell inh)
CC1(C)O[C@H]2OC([C@H](O)CON3C(=O)c4ccccc4C3=O)[C@H](O)[C@H]2O1 (some centres undefined)	HPGD inh 15.8µM (no result: IMPase cell inh)
CC1=C(C(=O)OC(C)C)C(c2cccs2)NC(=S)N1 (centres undefined)	ALDH1A1 inh 3.16µM, PNC assembly inh inconclusive
C/C=C/c1ccc(OCCCCOc2ccccc2C(C)=O)c(OC)c1	HPGD inh 14µM, ALDH1A1 inh inconclusive (no result: IMPase cell inh)
CCC(=O)Nc1ccc(Br)c(Cl)c1	PNC assembly inh inconclusive
Cc1ncc(CSc2nnnn2-c2ccccc2)c(N)n1	ALDH1A1 inh inconclusive, IMPase cell inh inconclusive
O=C(N[C@H](CO)[C@H](O)c1ccc([N+](=O)[O-])cc1)C(Cl)Cl	ALDH1A1 inh 14µM! (no result: PNC assembly inh)
CCN1C(=O)C(CC(=O)Nc2ccc(OC)cc2)N(CCc2ccc(F)cc2)C1=S (centres undefined)	ALDH1A1 inh 14µM (no result: HPGD inh, ALOX12 inhib, PNC assembly inh, IMPase cell inh)
CCNc1ncc2nc(-c3ccccc3)c(=O)n(Cc3cccs3)c2n1	ALDH1A1 inh inconclusive (no result: HPGD inh, ALOX12 inhib, PNC assembly inh, IMPase cell inh)
O=C(c1ccco1)N1CCN(C(=O)C2(S(=O)(=O)c3ccc(Cl)cc3)CC2)CC1	none
CNC(=S)Nc1ccc(OCc2ccccc2)cc1	ALDH1A1 inh 31.6µM (no result: HPGD inh, ALOX12 inhib, PNC assembly inh, IMPase cell inh)
O=C(O)C1CC(=O)N(CCC23CC4CC(CC(C4)C2)C3)C(=Nc2ccccc2)S1 (centres undefined)	ALDH1A1 inh inconclusive (no result: PNC assembly inh, IMPase Li cell, IMPase cell inh)
COc1cccc(C(=O)CC2(O)C(=O)N(Cc3ccccc3)c3ccccc32)c1 (centres undefined)	none (no result: HPGD inh, ALDH1A1 inh, ALOX12 inhib, PNC assembly inh, IMPase Li cell)
O=c1c(CCc2ccccc2)nc2cnc(N3CCOCC3)nc2n1C1CC1	ALDH1A1 inh inconclusive (no result: HPGD inh, ALOX12 inhib, PNC assembly inh, IMPase cell inh)
COCc1cc(C)nc2sc(C(=O)NN)c(-n3cccc3)c12	ALDH1A1 inh 0.501µM (no result: HPGD inh, ALOX12 inhib, PNC assembly inh, IMPase cell inh)
CCCN1C(=O)C(O)(CC(=O)c2cccc(OC)c2)c2ccccc21 (centres undefined)	ALDH1A1 inh 4.5µM
Cc1c(/C(O)=C2\C(=O)C(=O)N(CCCN(C)C)C2c2ccccc2)cnn1-c1ccccc1 (centres undefined)	HPGD inh 20µM, ALDH1A1 inh inconclusive
O=C(C1CC1)N(Cc1ccco1)c1nc(-c2ccccc2)cs1	ALDH1A1 inh 6.31µM
CCC(=O)N(CC(=O)Nc1sc(C)c(C)c1C(N)=O)C1CCCCC1	ALDH1A1 inh inconclusive, PNC assembly inh inconclusive
CCc1nnc(NC(=O)CSc2nc(-c3ccccc3)nc3ccccc23)s1	IMPase Li cell 10µM (no result: IMPase cell inh)
COCCCn1c(-c2ccco2)nc2ccccc2c1=O	ALDH1A1 inh 22µM
COc1cc(NC(=O)C2CCCN(S(=O)(=O)c3cccc4nsnc34)C2)cc(OC)c1 (centres undefined)	none
O=C(NC1CCCCC1)C(c1cc2c(cc1[N+](=O)[O-])OCO2)N1CCCCC1 (centres undefined)	HPGD inh inconclusive, ALDH1A1 inh 28µM (no result: IMPase cell inh)
Cc1cccc2cc(CN(CC3CCCO3)C(=O)c3ccco3)c(=O)[nH]c12 (centres undefined)	ALDH1A1 inh inconclusive
Cc1ccc2c(c1)sc1nc(-c3cc4ccccc4oc3=O)cn12	none (no result: HPGD inh, ALDH1A1 inh, ALOX12 inhib, PNC assembly inh, IMPase Li cell)
COc1ccc(C2SCCN2C(=S)Nc2cccc(C(F)(F)F)c2)cc1 (centres undefined)	PNC assembly inh -82
COc1ccc(/C=C2\CCCC3C2=NC(=S)NC3c2ccc(OC)cc2)cc1 (centres undefined)	HPGD inh inconclusive, ALDH1A1 inh 8.9µM, ALOX12 inhib 14µM (no result: IMPase cell inh)
CN(C)CCCSc1ccccc1NC(=O)/C=C\c1ccccc1	none (no result: PNC assembly inh)
CN(C(=O)c1cccc(COc2ccc(Cl)cc2Cl)c1)c1ccccc1	HPGD inh 17.8µM, ALDH1A1 inh inconclusive (no result: IMPase cell inh)
O=C1CCC=C1C(O)c1ccc2c(c1)OCO2 (centres undefined)	none (no result: PNC assembly inh, IMPase cell inh)
